Measured values reported in PubChem BioAssay (NCI).
Compounds without any hit were thinned out: in the full panel of roughly 83,000, 20% have a hit.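 A percent growth of 40 corresponds to 60% growth inhibition; 0 means no net growth; -100 means all cells died. Active threshold: below 10.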 Active and inactive are the calls of the source.

Key:
Test in all cases: NCI-60 one-dose screen, 48 h (100 = growth as untreated, 0 = no growth, -100 = all killed)
[1] = system: NCI-H23 lung; conditions: 10 µM unless noted
[2] = system: NCI-H226 lung; conditions: 10 µM unless noted
[3] = system: NCI-H322M lung; conditions: 10 µM unless noted
[4] = system: HOP-62 NSCLC; conditions: 10 µM unless noted
[5] = system: HOP-92 NSCLC; conditions: 10 µM
[6] = system: NCI-H522 lung; conditions: 10 µM
[7] = system: A549/ATCC NSCLC; conditions: 10 µM unless noted
[8] = system: 786-0 renal; conditions: 10 µM unless noted
[9] = system: COLO 205 colon; conditions: 10 µM unless noted
[10] = system: DU-145 prostate; conditions: 10 µM unless noted
[11] = system: K-562 leukemia; conditions: 10 µM unless noted
[12] = system: MALME-3M melanoma; conditions: 10 µM unless noted
[13] = system: MDA-MB-231 breast; conditions: 10 µM unless noted
[14] = system: RXF 393 renal; conditions: 10 µM unless noted
[15] = system: SF-268 CNS; conditions: 10 µM unless noted
[16] = system: SF-295 CNS; conditions: 10 µM unless noted
[17] = system: SF-539 CNS; conditions: 10 µM unless noted
[18] = system: UACC-257 melanoma; conditions: 10 µM unless noted
[19] = system: M14 melanoma; conditions: 10 µM unless noted

Structure (SMILES)	growth [1]	growth [2]	growth [3]	growth [4]	growth [5]	growth [6]	growth [7]	growth [8]	growth [9]	growth [10]	growth [11]	growth [12]	growth [13]	growth [14]	growth [15]	growth [16]	growth [17]	growth [18]	growth [19]
CCCNC(=O)Oc1ccc(/C(=C(/C)Cc2ccc(OC)cc2)c2ccc(OCCN3CCCC3)cc2)cc1	84.1% (inactive)	90.7% (inactive)	86.5% (inactive)	76.8% (inactive)	52.1% (inactive)	71.8% (inactive)	71.8% (inactive)	70.7% (inactive)	10.1% (inactive)	90.1% (inactive)	-11.5% (active)	28.9% (inactive)	57.6% (inactive)	70% (inactive)	72.4% (inactive)	68.7% (inactive)	77.8% (inactive)	73.5% (inactive)	-52.9% (active)
CCCCCCCCCCCCCCCCC(=O)O.CCCCCCCCCCCCCCCCCC(=O)O.CCCCCCCCCCCCCCCCCC(=O)O.CCCCCCCCCCCCCCCCCC(=O)O.CCCCCCCCCCCCCCCCCC(=O)O.CO[CH-]OC12COC1CC(O)C1(C)C(O)C(OC(C)O)C3=C(C)C(OC(=O)C(O)C([NH-])c4ccccc4)CC(O)(C(OC(=O)c4ccccc4)C21)C3(C)C.[Cu+].[Zn].[Zn].[Zn].[Zn].[Zn] (centres undefined)	43.6% (inactive)	73.2% (inactive)	28.6% (inactive)	56.4% (inactive)	41.5% (inactive)	16.4% (inactive)	27.8% (inactive)	41.7% (inactive)	14.7% (inactive)		8.31% (active)	69.5% (inactive)	13.8% (inactive)	24.3% (inactive)	47.6% (inactive)	16.5% (inactive)		80.6% (inactive)	35.5% (inactive)
C/C=C(/C)C(=O)OC1C=C(CO)C(=O)C(OC(=O)C(C)(O)C(C)Cl)C1C(C)C (centres undefined)	-50.1% (active)	-19.4% (active)	-10.6% (active)	-1.29% (active)	-50.2% (active)	-34.4% (active)	-18% (active)	-72.1% (active)		3.58% (active)	1.56% (active)	-76.6% (active)	-5.1% (active)	-63.6% (active)	10.4% (inactive)	-41.4% (active)	-43.7% (active)	-19.7% (active)	-56.4% (active)
COc1cc(/C=C/C(=O)/C=C(/C=C/c2ccc(OC(C)=O)c(OC)c2)OB(F)F)ccc1OC(C)=O	61.5% (inactive)	87.1% (inactive)	99.6% (inactive)	103% (inactive)	62.5% (inactive)	16.8% (inactive)	82.7% (inactive)	80.7% (inactive)	71.2% (inactive)	64.5% (inactive)	15.2% (inactive)	51.7% (inactive)	80.8% (inactive)	14.7% (inactive)	81.2% (inactive)	86.7% (inactive)	56.8% (inactive)	63% (inactive)	34.1% (inactive)
O=C1C(Cl)=C(Nc2ccc(Nc3ccccc3)c(NC3=C(Cl)C(=O)c4ccccc4C3=O)c2)C(=O)c2ccccc21	88.4% (inactive)	98.8% (inactive)	57.3% (inactive)	59.8% (inactive)	45.3% (inactive)	14.9% (inactive)	92.7% (inactive)	78.3% (inactive)	-15.6% (active)	104% (inactive)	41.4% (inactive)	39.4% (inactive)	58.5% (inactive)	74.3% (inactive)	72.7% (inactive)		42.5% (inactive)	79.8% (inactive)	118% (inactive)
CCC(C)(C)c1ccc(OCCCCCCN2CCN(c3ccc(C)c(Cl)c3)CC2)cc1	62.3% (inactive)	73.7% (inactive)	88.3% (inactive)	98.3% (inactive)	82.6% (inactive)	84.6% (inactive)	97% (inactive)	95.7% (inactive)	91.4% (inactive)	86% (inactive)	78.4% (inactive)	86.7% (inactive)	115% (inactive)	95.6% (inactive)	82.5% (inactive)	85.7% (inactive)	98.6% (inactive)	110% (inactive)	93.7% (inactive)
CC(=O)C(CO)C(=O)Nc1ccccc1 (centres undefined)	103% (inactive)	96.9% (inactive)	85.9% (inactive)	93.3% (inactive)	96.6% (inactive)	82.3% (inactive)	93.6% (inactive)	96.8% (inactive)	99.5% (inactive)	112% (inactive)	102% (inactive)	109% (inactive)	102% (inactive)		107% (inactive)	107% (inactive)	95.4% (inactive)	85.7% (inactive)	99.5% (inactive)
CCCNC(=O)Oc1ccc(/C(=C(/CC)Cc2ccccc2)c2ccc(OCCN(CC)CC)cc2)cc1	83.8% (inactive)	87.3% (inactive)	87.4% (inactive)	84.2% (inactive)	55.7% (inactive)	76.8% (inactive)	63.6% (inactive)	80.7% (inactive)	-49% (active)	86.1% (inactive)	-31.9% (active)	79.6% (inactive)	60.8% (inactive)	66.8% (inactive)	71.4% (inactive)	97.8% (inactive)	89.7% (inactive)	82.6% (inactive)	-35.3% (active)
Nc1ccc(N=Nc2ccccc2)c2cc(S(=O)(=O)O)ccc12	91.4% (inactive)	103% (inactive)	104% (inactive)	92.4% (inactive)	94.5% (inactive)	88.5% (inactive)	99.3% (inactive)	104% (inactive)	116% (inactive)	110% (inactive)	104% (inactive)	107% (inactive)	109% (inactive)	97.2% (inactive)	98.8% (inactive)	103% (inactive)	101% (inactive)	97% (inactive)	103% (inactive)
CSC1=Nc2c(c(C)c(-c3ccccc3)n2CCCCl)C2=NC(=O)CN12	77.6% (inactive)	79.3% (inactive)	82.1% (inactive)	64.3% (inactive)	64.7% (inactive)	55.8% (inactive)	74.1% (inactive)	77.9% (inactive)	79.1% (inactive)	94.8% (inactive)	19.3% (inactive)	82.8% (inactive)	65.2% (inactive)	94.7% (inactive)	77% (inactive)	43.3% (inactive)	61.7% (inactive)	83.8% (inactive)	30.8% (inactive)
O=C(NC1CCN(Cc2ccccc2)CC1)c1cc(-c2cccnc2)nc2ccc(Cl)cc12	67.9% (inactive)	84% (inactive)	91.6% (inactive)	101% (inactive)	56.5% (inactive)	90.4% (inactive)	56.3% (inactive)	78.7% (inactive)	-37.3% (active)	87.5% (inactive)	2.45% (active)	74% (inactive)	58.8% (inactive)	82.1% (inactive)	100% (inactive)	67.6% (inactive)	63.9% (inactive)	83.2% (inactive)	77.9% (inactive)
COc1ccc(CNCCCN2C(=O)c3ccc4c5c(ccc(c35)C2=O)C(=O)N(CCCNCc2ccc(OC)c(OC)c2OC)C4=O)c(OC)c1OC	-74.8% (active)	-64.7% (active)	-60.5% (active)	-44.3% (active)	-43.5% (active)	-88.6% (active)	-89.4% (active)	-78.8% (active)	-43.9% (active)	-96% (active)	-49.1% (active)	-78.5% (active)	-53.1% (active)	-91.9% (active)	-88.4% (active)	-76.8% (active)	-80.1% (active)	-97.5% (active)	-60.6% (active)
CC([C@H]1CCC2C3CCC4C[C@@H](N)CC[C@]4(C)C3CC[C@@]21C)N(C)C (some centres undefined)	77.1% (inactive)	112% (inactive)	77.3% (inactive)	104% (inactive)	53.1% (inactive)	102% (inactive)	86.1% (inactive)	71.7% (inactive)	6.07% (active)	88.7% (inactive)	21.2% (inactive)	5.88% (active)	58% (inactive)	24.3% (inactive)	37.1% (inactive)	76.6% (inactive)	13.1% (inactive)	-7.66% (active)	-6.67% (active)
CN1C(=O)C(=Cc2coc3ccc(Br)cc3c2=O)C(=O)N(C)C1=O	94.5% (inactive)	97.2% (inactive)	124% (inactive)	94.5% (inactive)	81.3% (inactive)	95% (inactive)	97.8% (inactive)	112% (inactive)	106% (inactive)	103% (inactive)	127% (inactive)	139% (inactive)	97.6% (inactive)	93.6% (inactive)	97.6% (inactive)	120% (inactive)	100% (inactive)	101% (inactive)	99.8% (inactive)
COc1ccccc1CNCCCN1C(=O)c2ccc3c4c(ccc(c24)C1=O)C(=O)N(CCCNCc1ccccc1OC)C3=O	-72.8% (active)	-64.7% (active)	-46.6% (active)	-35.9% (active)	-19.5% (active)	-90% (active)	-86.5% (active)	-50% (active)	-6.12% (active)	-81.4% (active)	-44.2% (active)	-73.6% (active)	-13.1% (active)	-93.9% (active)	-64.4% (active)	-56.3% (active)	-70.7% (active)	-97.9% (active)	-61.9% (active)
Oc1ccc([S+](c2ccc(O)cc2)c2ccc(O)cc2)cc1	106% (inactive)	88.3% (inactive)	95.3% (inactive)	94.3% (inactive)	92.2% (inactive)	112% (inactive)	98.7% (inactive)	106% (inactive)	102% (inactive)	120% (inactive)	94.7% (inactive)	106% (inactive)	117% (inactive)	94.6% (inactive)	114% (inactive)	96% (inactive)	98.9% (inactive)	98.4% (inactive)	105% (inactive)
